105 compounds from PubChem BioAssay AID1839 (Johns Hopkins Ion Channel Center, 2009) can be followed below.

In all, about 2,400 compounds went through this assay and about 220 (9.2%) were called active.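 How the source made its calls: active means signal change above the mean of dofetilide-free buffer controls plus 3 SD, so a positive margin; inactive means the rest.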 The list comes from a sample in which actives are over-represented; it also holds similar structures and randomly drawn compounds.

The nature of this assay: thallium signal changes without hERG – cell-based, CHO-K1 parental line, FluxOR thallium flux, counter-screen for hERG block protection project, confirmation (AID 1839).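 Further: compounds applied alone with no dofetilide to cells lacking hERG.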 The following applies: CHO-K1 parental cells, FluxOR thallium flux fluorescence; at 10 µM.
With `O=C1NC(=O)C2(COC(c3cccc([N+](=O)[O-])c3)OC2)S1` (stereo not given), the signal change vs control minus 3*SD hit threshold (margin above threshold, higher = more increase) was -28.4% (inactive). With `COc1cccc(NC(=O)CSCc2n[nH]c(=O)[nH]2)c1`, the signal change vs control minus 3*SD hit threshold (margin above threshold, higher = more increase) was -30% (inactive). Then `S=c1nc(COc2ccccc2)[nH]c2ccccc12`, with 59.3% (active); and `CC(=O)Nc1ccc(NC(=O)CSc2ncc(C(=O)Nc3ccc(Cl)cc3)c(=O)n2C)cc1`, with -22.1% (inactive). Then `Cc1sc2ncnc(SCC(=O)c3ccc(O)cc3O)c2c1C`, with -22.1% (inactive). Then `CC1CCCCC1n1c(=S)[nH]c2ccccc2c1=O` (stereo not given), with -13.4% (inactive); and `Cc1ccsc1CN(C(=O)c1ccc([N+](=O)[O-])cc1)C1CCS(=O)(=O)C1` (stereo not given), with -32.2% (inactive); and `CC(C)COc1ccc(-c2nn(-c3ccccc3)cc2C(=O)Nc2nccs2)cc1`, with -25.4% (inactive).

In the case of `C/C(Nc1cccc(F)c1)=C(/C#N)C(N)=O`, the signal change vs control minus 3*SD hit threshold (margin above threshold, higher = more increase) was -24.1% (inactive).

Take `O=c1c2ccccc2[nH]c(=S)n1C1CCCCC1`: the signal change vs control minus 3*SD hit threshold (margin above threshold, higher = more increase) is -31.6% (inactive). Regarding `O=C(NC(=S)Nc1nc(-c2ccc(Br)cc2)cs1)c1ccco1`, the signal change vs control minus 3*SD hit threshold (margin above threshold, higher = more increase) is -20.8% (inactive).

Consider `S=c1nc(C2CC2)[nH]c2ccccc12`, for which the signal change vs control minus 3*SD hit threshold (margin above threshold, higher = more increase) is -0.5% (inactive).

Take `C=CCn1c(=S)[nH]c2sc3c(c2c1=O)CCC3`: the signal change vs control minus 3*SD hit threshold (margin above threshold, higher = more increase) was -7.2% (inactive). `CCC1(C)Cc2c(sc3[nH]c(=S)n(Cc4ccccc4)c(=O)c23)CO1` (stereo not given): the signal change vs control minus 3*SD hit threshold (margin above threshold, higher = more increase) is 10.6% (active). Then `O=c1c2ccccc2[nH]c(=S)n1CCc1ccccc1`, with 5.9% (active). Then `CNC(=S)Nc1sc2c(c1C(=O)OC)CCC2`, with -15.1% (inactive); and `Cc1ccccc1NC1=C/C(=N\S(=O)(=O)c2ccc(C(=O)O)cc2)c2ccccc2C1=O`, with -22% (inactive); and `Cc1cccc(NC(=S)c2nc3ccccc3s2)c1`, with -28.6% (inactive). To `O=C(Nc1ccc(Cl)c(Cl)c1)Nc1nnc(CSc2ccccc2)s1` belongs -17.6% (inactive); to `CCOC(=O)C1=NN(C(=O)c2ccc(OC)cc2)C(O)(c2ccc(Cl)cc2)C1` (stereo not given), 14.4% (active); to `CCOc1ccc(C(=O)Nc2ccccc2C(=O)O)cc1`, -21.4% (inactive). `COc1cccc(C(=O)NNC(=O)C(=O)Nc2ccc(C)cc2)c1`: the signal change vs control minus 3*SD hit threshold (margin above threshold, higher = more increase) was 28.8% (active).

On to `Fc1cccc2sc(Nc3nnc(-c4ccco4)o3)nc12`, for which the signal change vs control minus 3*SD hit threshold (margin above threshold, higher = more increase) is -13.8% (inactive). Then `O=C(O)CCSc1ncnc2sc(-c3ccccc3)cc12`, with -4.3% (inactive); and `Cc1cc(C(=O)NNC(=O)c2cccs2)nn1C(C)(C)C`, with -25.3% (inactive). To `Cc1ccc(-n2ncc3c2CCCC3NC(=O)c2csnn2)cc1C` (stereo not given) belongs -37.5% (inactive). On to `CCCCCn1c(=S)[nH]c2ncccc2c1=O`, for which the signal change vs control minus 3*SD hit threshold (margin above threshold, higher = more increase) was -0.3% (inactive). To `CC1Cc2ccccc2N1C(=S)NC(=O)C1(C)CC1(Cl)Cl` (stereo not given) belongs 11.2% (active); to `CCOc1ccc2nc(/N=C/c3c(C)[nH]n(-c4ccccc4)c3=O)sc2c1`, 53.3% (active). To `CC(C)(C)NC(=O)C(=O)NNC(=O)c1ccc(C(C)(C)C)cc1` belongs 1.9% (active); to `Cc1cccc(NC(=O)CCNC(=O)c2ccco2)c1C`, -27.7% (inactive). To `COc1ccc(-n2c(=S)[nH]c3ccccc3c2=S)cc1` belongs -30.8% (inactive); to `CCC(C)(C)C1CCc2c(sc(NC(=O)c3ccccc3C(=O)O)c2C#N)C1` (stereo not given), -7% (inactive); to `Cc1ccc(N=Cc2cc(Cl)cc(Cl)c2O)nc1`, -26.6% (inactive). `COc1cc(/C=N/n2cnc3scc(-c4cccs4)c3c2=O)cc(OC)c1OC`: the signal change vs control minus 3*SD hit threshold (margin above threshold, higher = more increase) is -32% (inactive). On to `Nc1nc(O)c(N=Nc2ccc(S(N)(=O)=O)cc2)c(=O)[nH]1`, for which the signal change vs control minus 3*SD hit threshold (margin above threshold, higher = more increase) was -32% (inactive). To `Cc1ccc(C(=O)Sc2cccccc2=O)cc1` belongs -20.3% (inactive). Then `Cc1cccc(N2CCN(C(=O)Cc3c(C(=O)O)[nH]c4ccc(Cl)cc34)CC2)c1C`, with -33.6% (inactive); and `O=C1OC(/C=C/c2ccc(Cl)cc2Cl)=NC/1=C\c1cccs1`, with -32.3% (inactive). Then `CC(NC(=O)c1ccncc1)C(C)(C)C` (stereo not given), with -25.4% (inactive).

As to `C/C(=C\C(=O)c1ccccc1)NNC(=O)c1ccc(Cl)cc1`, the signal change vs control minus 3*SD hit threshold (margin above threshold, higher = more increase) was -4.7% (inactive). To `CCn1c(SCC(N)=O)nc2sc3c(c2c1=O)CCCC3` belongs -14.4% (inactive). Then `CN(C(=O)CSc1ncnc2sc(-c3ccccc3)cc12)C1CCS(=O)(=O)C1` (stereo not given), with 24.3% (active). Regarding `Cc1ccc(Nc2nc(-c3cccs3)cs2)nc1`, the signal change vs control minus 3*SD hit threshold (margin above threshold, higher = more increase) was -32.7% (inactive). For the compound `O=C(c1ccccc1)c1nccn1-c1ccc(Cl)nn1`, the signal change vs control minus 3*SD hit threshold (margin above threshold, higher = more increase) was -27.6% (inactive). Consider `C=C(C)CNC(=S)NN=C1c2ccccc2-c2ccccc21`, for which the signal change vs control minus 3*SD hit threshold (margin above threshold, higher = more increase) is -25% (inactive). Then `CSC(=S)N/N=C(\C)c1ccccc1`, with 15.8% (active). Then `Cc1cccc(/N=C/c2sc3ccccc3c2O)n1`, with -19.2% (inactive); and `O=C(NCCCN1CCCC1=O)c1ccc(OC(F)(F)F)cc1`, with -32.6% (inactive). In the case of `CC(C)Oc1cc(S(=O)(=O)N2CCCCC2)ccc1N`, the signal change vs control minus 3*SD hit threshold (margin above threshold, higher = more increase) is -27.8% (inactive). For the compound `CCOC(=O)c1sc2nc(Cc3ccc(Cl)cc3)[nH]c(=S)c2c1C`, the signal change vs control minus 3*SD hit threshold (margin above threshold, higher = more increase) was -19.8% (inactive). Then `CCOc1ccccc1NC(=O)C(=O)CC(=O)c1cccc(OC)c1`, with -25.9% (inactive). `Cc1c(C(=O)N/N=C/c2ccccn2)nnn1-c1nonc1N`: the signal change vs control minus 3*SD hit threshold (margin above threshold, higher = more increase) is -22.2% (inactive).

As to `Cn1cc(/C=C2\SC(=O)NC2=S)c2ccccc21`, the signal change vs control minus 3*SD hit threshold (margin above threshold, higher = more increase) was -27.6% (inactive). To `O=C(NC(=S)N(CCc1ccccc1)CCc1ccccc1)c1ccco1` belongs -17.5% (inactive). To `O=C(NC(=S)Nc1cccc(C(F)(F)F)c1)c1csnn1` belongs 52.4% (active).

For the compound `CNC(=O)c1ccc(NC(=O)CN2c3cccc4cccc(c34)S2(=O)=O)cc1`, the signal change vs control minus 3*SD hit threshold (margin above threshold, higher = more increase) was -22% (inactive). To `CC1CCc2sc(-c3n[nH]c(=S)o3)cc2C1` (stereo not given) belongs -19.1% (inactive).

`CC1Cc2cc(S(=O)(=O)NCc3ccccc3)ccc2N1C(=O)C1CCC1` (stereo not given): the signal change vs control minus 3*SD hit threshold (margin above threshold, higher = more increase) was -33.7% (inactive).

For the compound `CSc1nc2sc3c(c2c(=S)[nH]1)CC(C)(C)OC3`, the signal change vs control minus 3*SD hit threshold (margin above threshold, higher = more increase) was 31.8% (active). For `S=c1[nH]cnc2scc(-c3ccc(Br)cc3)c12`, the signal change vs control minus 3*SD hit threshold (margin above threshold, higher = more increase) was -22% (inactive). For `S=c1[nH]nc(-c2ccc(Cl)cc2)n1Cc1ccccc1`, the signal change vs control minus 3*SD hit threshold (margin above threshold, higher = more increase) was -36.8% (inactive). To `O=C(Nc1ncc(Br)s1)C(Cc1ccccc1)n1cccc1` (stereo not given) belongs 6.9% (active); to `O=C(NC(=S)N1CCc2ccccc21)c1ccccc1Br`, 48.4% (active); to `Oc1c(Br)cc(Br)cc1C=Nc1ccc2c(c1)OCCO2`, -5.9% (inactive). Then `NC(=O)[C@@H]1CCCN1Cc1nc(Cc2ccccc2Cl)no1`, with -33.1% (inactive); and `Cc1ccc(-c2csc3nc[nH]c(=S)c23)cc1C`, with -21.7% (inactive); and `CCCn1c(SCC(=O)N2CCN(C(C)=O)CC2)nc2sc3c(c2c1=O)CCC3`, with -6.2% (inactive). To `CCOC(=O)/C(C)=N/NC(=O)c1cccc([N+](=O)[O-])c1` belongs -14.2% (inactive); to `C/C(O)=C/c1nc2ccccc2[nH]c1=O`, -30.7% (inactive); to `CCc1ccc(/C=N/NC(=O)c2nnn(-c3nonc3N)c2C(C)C)cc1`, -35% (inactive).

On to `O=C(NC(=S)Nc1cccc([N+](=O)[O-])c1)c1ccco1`, for which the signal change vs control minus 3*SD hit threshold (margin above threshold, higher = more increase) is -40.6% (inactive). Then `O=C(c1cccs1)N1CCN(C23CC4CC(CC(C4)C2)C3)CC1`, with -34.9% (inactive); and `C[n+]1ccccc1COc1ccc(C(C)(C)C)cc1`, with -20.4% (inactive). Then `Cc1ccc(OCCC(=O)OC(C)C(=O)NC2CC2)cc1` (stereo not given), with -26.5% (inactive).

Take `Cc1ccc(C(=O)Nc2nc3ccccc3c(=O)s2)cc1`: the signal change vs control minus 3*SD hit threshold (margin above threshold, higher = more increase) is -16.6% (inactive). To `Fc1cccc(C2NN=C(c3ccccc3)S2)c1` (stereo not given) belongs -15.8% (inactive); to `CC(=O)Nc1ccccc1C(=O)C(=O)Nc1ccccc1`, -32.8% (inactive). In the case of `COc1ccc(-c2cc(C(=O)N3CCCC3)no2)cc1OC`, the signal change vs control minus 3*SD hit threshold (margin above threshold, higher = more increase) is -5.8% (inactive). On to `O=C(Nc1ccc(Cl)cc1)Nn1cnnc1`, for which the signal change vs control minus 3*SD hit threshold (margin above threshold, higher = more increase) was -19.6% (inactive).

Consider `O=C(NC(=S)Nc1ccccc1N1CCCC1)c1ccco1`, for which the signal change vs control minus 3*SD hit threshold (margin above threshold, higher = more increase) is -20.8% (inactive).

In the case of `Cc1ccc(N=Cc2cc(Br)cc(Cl)c2O)cc1`, the signal change vs control minus 3*SD hit threshold (margin above threshold, higher = more increase) is -4.8% (inactive). To `COc1ccc(CCNC(=O)CSc2ccc3nnc(CCNC(=O)c4ccccc4)n3n2)cc1OC` belongs -23.3% (inactive). To `O=c1c2ccc(Cl)cc2[nH]c(=S)n1CCC1=CCCCC1` belongs 4.8% (active); to `C=CCN(CC=C)C(=S)NC(=O)c1ccc([N+](=O)[O-])cc1`, -16.4% (inactive); to `CCCCCOCC1CC(C/C(C)=N/Nc2nc(-c3ccccc3)cs2)C(=O)O1` (stereo not given), -31.7% (inactive). To `NC(=O)c1nn2c(C(F)(F)F)cc(-c3ccccc3)nc2c1Br` belongs -26% (inactive); to `COC(=O)c1sccc1NC(=S)NCc1ccc(Cl)cc1`, -22.4% (inactive).

`CC1Cc2ccccc2N1C(=S)NC(=O)c1cccc(Br)c1` (stereo not given): the signal change vs control minus 3*SD hit threshold (margin above threshold, higher = more increase) was 48.8% (active). Take `COc1ccccc1NC(=S)NC(=O)c1ccc(-c2ccc(Cl)cc2)o1`: the signal change vs control minus 3*SD hit threshold (margin above threshold, higher = more increase) was -22.6% (inactive).

As to `O=[N+]([O-])c1ccc(Nc2ccc(Cl)cc2)nc1`, the signal change vs control minus 3*SD hit threshold (margin above threshold, higher = more increase) is -22% (inactive). Then `O=c1c(O)c(-c2ccc3c(c2)OCO3)oc2ccccc12`, with -10.8% (inactive); and `CCc1cc2c(=O)n(CCC(C)C)c(=S)[nH]c2s1`, with 26.1% (active).

Regarding `O=C(CCN1C(=O)/C(=C\C=C\c2ccccc2)SC1=S)Nc1cccc(C(=O)O)c1`, the signal change vs control minus 3*SD hit threshold (margin above threshold, higher = more increase) was -27.2% (inactive).

Consider `O=c1ccc(N=Nc2ccccc2)ccc1O`, for which the signal change vs control minus 3*SD hit threshold (margin above threshold, higher = more increase) is 27.6% (active). To `Cc1ccc(OCc2ccoc2C(=O)O)cc1C` belongs -4.5% (inactive); to `O=C(NC(=S)Nc1nc2c(s1)CCCC2)c1ccc(C(=O)c2ccccc2)cc1`, -36.7% (inactive); to `COc1ccccc1Cn1c(=S)[nH]c2ccc(Br)cc2c1=O`, -15.7% (inactive). Then `COc1cccc(-n2nc(C(=O)O)c3ccccc3c2=O)c1`, with 4.7% (active); and `COc1ccc(Cc2c(O)nc(SCC(C)C)[nH]c2=O)cc1`, with -32.4% (inactive). To `Cn1nc(C(F)(F)F)c(-c2ccc(Br)cc2)c1NC(=O)c1cccnc1` belongs -37.7% (inactive); to `Nn1c(SCC(=O)Nc2ccc(OC(F)F)cc2)nnc1-c1ccco1`, -27% (inactive).

In the case of `c1ccc(-c2n[nH]c(-c3ccccn3)n2)cc1`, the signal change vs control minus 3*SD hit threshold (margin above threshold, higher = more increase) was -23.5% (inactive). Then `COc1ccc(C(=O)NC(=S)N(Cc2ccccc2)Cc2ccccc2)cc1`, with 7.4% (active).

As for `COc1ccccc1C(=O)NCc1ccc2c(c1)OCO2`, the signal change vs control minus 3*SD hit threshold (margin above threshold, higher = more increase) was -31% (inactive).
